Bioassay records (PubChem)
Hits are enriched below; roughly 8% of the tested compounds scored in any of these assays.
KB-V1 MDR tox: kills drug-selected multidrug resistant KB-V1 cells; KB-V1 MDR cells viability, CellTiter-Glo, 72 h; Potency, µM (highest dose often 46.1 µM), usual class: cytotoxic; hit rate 3.4% among 400,000; note: % is set by controls: 0 for no effect and ±100 for the full control effect; nearly all actives have a fitted effect of over 60% in size
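Following 72 h at 37 degrees C with compound, KB-V1 cell viability was read by CellTiter-Glo luminescence, medium being phenol-red-free DMEM plus 10% FBS; concentration-response parameters came from normalized, curve-fitted qHTS data.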
HT1080 IDH1KD tx: toxicity to HT-1080 IDH1 knockdown cells (counter line). HT-1080 IDH1 knockdown viability, ATP luminescence, 48 h. Potency, µM (top dose mostly 46.1 µM), inactives show at the top dose activity, negative = toxicity, usual class: cytotoxic. hit rate 2% among 360,000;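 note: 0% = DMSO wells and -100% = cell-free medium wells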
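Knockdown cells (IDH1KD HT-1080) received compounds 2 h after plating at 750 cells/well and were kept 48 h at 37 °C in 5% FBS RPMI. A CellTiter-Glo luminescence read gave % activity for curve fitting.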
HT1080NT lethal: kills 2HG-producing HT-1080-NT fibrosarcoma cells | HT-1080-NT fibrosarcoma viability, CellTiter-Glo ATP luminescence, 48 h | Potency, µM (series often up to 46.1 µM), inactives show at the highest dose activity, negative = less viability, hits mostly cytotoxic | hit rate 1.6% among 360,000 | AID 686970;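 note: NT is the 2HG producing partner of a matched IDH1 knockdown line; 0% = DMSO-treated cells and -100% = media-only wells without cells; nearly all actives have a fitted effect of over 55% in size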
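750 cells/well, RPMI + 5% FBS; 2 h settle, compound pin-transfer, 48 h at 37 degrees C. CellTiter-Glo 10 min RT, luminescence. Normalized to DMSO and media-only wells.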
KB-3-1 cytotox: KB-3-1 parental cell cytotoxicity. KB-3-1 viability, CellTiter-Glo ATP luminescence, 72 h. Potency, µM (highest dose often 46.1 µM), actives largely listed as cytotoxic. hit rate 1.4% among 400,000. AID 1347075; note: % is set by controls: 0 for no effect and ±100 for the full control effect; nearly all actives have a fitted effect of over 60% in size
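Parental KB-3-1 adenocarcinoma cells in phenol-red-free DMEM with 10% FBS were pin-treated with compounds at several concentrations, incubated 72 h at 37 °C, and viability read by CellTiter-Glo luminescence; concentration-effect curves were fitted after normalization.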
MCF10A rereplic: DNA re-replication induction in MCF 10a cells. hit rate 2.9% among 350,000. AID 624296. Potency, µM (doses to about 46.1 µM), without a hit: at the top dose activity, positive = re-replication, actives largely listed as activators. MCF 10A DNA re-replication, Hoechst nuclear intensity, 48 h; note: % of control where 0% means no effect; nearly all actives have a fitted effect of over 50% in size
SW480 rereplic: DNA re-replication induction in SW480 cells; SW480 DNA re-replication, Hoechst DNA content imaging, 48 h; hit rate 1.8% among 340,000; AID 624297; Potency, µM (highest dose often 46.1 µM), for the others: at the highest dose re-replication activation, usual class: activators; note: % of control where 0% means no effect; nearly all actives have a fitted effect of over 55% in size
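SW480 cells exposed to compounds for 48 hr at 37 C, 5% CO2, then Hoechst-stained 40 min. Nuclear DNA content imaged by fluorescence scanning (405 nm excitation, 500-530 nm emission); re-replication scored as increased high-intensity nuclei.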
Active calls of the source: *; i = inactive; ? = inconclusive; . = no result shown; ! = not confirmed by another sample; [ ] = dose if it differs, or a comment. Calls come from the whole dose curve; as a rule, active = well fitted curve in the direction sought with a large enough effect; inconclusive = small, poorly fitted or top-dose-only effect, or another doubt; inactive = no such curve, though single readings can be large; an effect the other way counts as inactive or inconclusive. Potency is the fitted concentration of half-maximal effect.

SMILES	KB-V1 MDR tox	HT1080 IDH1KD tx	HT1080NT lethal	KB-3-1 cytotox	MCF10A rereplic	SW480 rereplic
CC[C@]12c3[nH]c4ccccc4c3CCN1C(=O)C(CC(=O)NCc1cccc(C(F)(F)F)c1)C[C@@H]2C(=O)N1CCN(C(=O)c2ccco2)CC1 (some centres not stated)	i	?	-10%	i	12%	24%
COc1ccc(OC)c(N(CC(=O)NCCSc2ccccc2)S(C)(=O)=O)c1	23µM*	-2%	1%	i	0%	-1%
COC(=O)c1cc(=O)n(Cc2cccs2)c(=Nc2ccc(F)cc2)s1	i	?	?	?	19%	-9%
O=C1c2ccccc2C(=O)N1/N=C/c1ccc(Oc2ccc([N+](=O)[O-])cn2)cc1	i	9%	12%	i	5%	-8%
COc1ccc(Cl)cc1NC(=O)Cn1cc2c(n1)CCC(C)C2 (configuration not stated)	i	.	.	i	.	.
Oc1ccccc1C(Nc1nccs1)c1ccc2cccnc2c1O (configuration not stated)	12µM*	7.3µM*	?	2.3µM*	?	-4%
O=C(Cc1ccccc1)NCC(=O)Nc1cc(Cl)ccc1Cl	?	?	?	?	0%	12%
COc1ccc(Nc2nc(-c3cccs3)cs2)c(OC)c1	i	-4%	-4%	i	16%	-14%
CCCCOC(=O)c1ccc(NC(=O)COC(=O)c2ccc3ncsc3c2)cc1	i	-25%	-20%	i	9%	-18%
COc1cc(Nc2ccn3nc(-c4ccccc4Cl)cc3n2)cc(OC)c1OC	i	-21%	23µM*	?	.	.
Cc1ccc(NC(=O)Nc2nnc(-c3ccncc3)s2)cc1C	?	-2%	-19%	?	16µM*	3%
Clc1cccc(Cl)c1CO/N=C/c1c(-c2ccccc2)nc2n1CCS2	13µM*	-30%	?	?	?	12%
CCc1ccc(CNCCNC(=O)c2ccco2)cc1	?	-10%	-24%	i	18µM*	?
CCOC(=O)C1=CN(CC2CCCO2)C=C(C(=O)OCC)C1c1ccccc1C(F)(F)F (configuration not stated)	i	14%	?	i	13µM*	15µM*
COc1ccc(Nc2nc(NCC3CCCO3)c3ccccc3n2)c(OC)c1 (configuration not stated)	i	?	?	i	-1%	-7%
Cc1ncc(S(=O)(=O)c2ccccc2)c(-c2ccccc2Cl)n1	i	-9%	-8%	i	-2%	-5%
COc1ccc(NC(=O)c2cc(S(=O)(=O)N3CCCC(C)C3)cn2C)c(OC)c1 (configuration not stated)	i	.	.	i	.	.
O=C(CSc1nc2ccccc2s1)Nc1cc(S(=O)(=O)N2CCOCC2)ccc1Cl	18µM*	8%	2%	i	8%	10%
C/C(=C(/CCO)SSCC1CCCO1)N(C=O)Cc1cnc(C)nc1N (configuration not stated)	i	6%	-3%	i	?	-5%
COc1ccc(-n2c(SCC(=O)NCCCN3CCCC3=O)nnc2C(C)N2CCCCC2)cc1 (configuration not stated)	i	3%	-7%	i	1.3µM*	-27%
C/C(=N\Nc1ccc([N+](=O)[O-])cc1)c1cc2ccccc2o1	i	-22%	-24%	i	2.9µM*	24%
CCN1CCC(N(Cc2ccc3c(c2)OCO3)C(=O)Nc2cc(Cl)ccc2C(=O)OC)CC1	?	.	.	16µM*	.	.
Cn1c(/C=C/c2ccccc2)nc2ccccc21	i	?	?	i	13%	-2%
NCCCN(Cc1ccc(Cl)c(Cl)c1)c1ccccn1	.	11µM*	13µM*	.	.	.
O=C(N/N=C/c1c(O)ccc2ccccc12)c1ccc(Br)o1	?	5.8µM*	?	?	?	1.2µM*
SMILES	KB-V1 MDR tox	HT1080 IDH1KD tx	HT1080NT lethal	KB-3-1 cytotox	MCF10A rereplic	SW480 rereplic
CCc1ccc2oc(C(=O)Nc3ccccc3C(=O)OC)cc(=O)c2c1	i	.	.	i	.	.
COC(=O)c1cc(=O)n(CCc2ccccc2F)c(=Nc2ccc(F)c(Cl)c2)s1	i	18µM*	21µM*	?	?	23%
O=C(COc1ccccc1C(=O)Nc1ccccc1)Nc1ccc(Br)cc1	i	.	.	i	.	.
Cc1ccc2nc(N3CCN(CCO)CC3)nc(-c3ccccc3)c2c1	i	-23%	-29%	i	3.7µM*	12µM*
CCN1C(=O)C(Cc2nc3ccccc3c(=O)n2-c2ccc(OC)cc2)c2ccccc21 (configuration not stated)	i	.	.	i	.	.
CCOC(=O)c1c(C)[nH]c(C(=O)COC(=O)C2(C)CC2(Cl)Cl)c1C (configuration not stated)	13µM*	?	13%	i	7%	16%
COc1ccc(C(=O)c2sc(Nc3ccccc3)c(C(=O)Nc3ccc(OC)c(OC)c3)c2N)cc1	i	-28%	-10%	i	-2%	7%
Cc1ccc(-c2csc3ncnc(Sc4nnnn4C4CC4)c23)cc1	i	.	.	?	.	.
O=C(COC(=O)c1nc(Cl)c(Cl)c(Cl)c1Cl)NCc1ccccc1	i	?	-25%	i	?	16µM*
O=S1(=O)c2cccc3cccc(c23)N1CCCN1CCN(c2ccc(F)cc2)CC1	.	.	.	.	?	-4%
O=C(CN1C(=O)NC(Cc2c[nH]c3ccccc23)C1=O)Nc1ccc(Br)cc1F (configuration not stated)	i	-3%	-7%	i	-4%	-8%
CC(C)C(=O)Nc1cc(C(F)(F)F)ccc1N1CCOCC1	i	1%[9.24 µM]	-3%	i	-6%	2%
COc1ccc(CCNC(=O)c2cccn2C)cc1	i	-1%	-4%	i	-26%	-22%
C=C[C@@H]1c2ccccc2N(S(=O)(=O)c2ccc(C)cc2)[C@H](c2ccc(OC(C)=O)cc2)C1(C#N)C#N	?	?	?	18µM*!	?	?
CCN1CCC(N(Cc2ccc(F)cc2)C(=O)Nc2cccc(C(F)(F)F)c2)CC1	i	.	.	i	.	.
CC(C)(C)OC(=O)N[C@@H](CCCCNC(=O)OCc1ccccc1)c1nnc([C@H](CCCCNC(=O)OCc2ccccc2)NC(=O)OC(C)(C)C)o1	i	-4%	2%	i	1%	11%
O=C(Nc1cc(C(F)(F)F)ccc1N1CCCCC1)c1cccc([N+](=O)[O-])c1	16µM*	-4%	-1%	i	?	-5%
COc1ccc(NC(=O)c2oc3ccccc3c2NC(=O)C(C)(C)C)cc1	9.2µM*	?	-1%	i	30%	14%
Cc1ccc(NC(=S)NCc2ccccc2)cc1S(=O)(=O)N1CCCCC1	13µM*	-8%	-10%	?	0%	?
N#Cc1c(C(F)(F)F)cc(-c2ccc(Cl)cc2)[nH]c1=O	i	?	?	i	4.6µM*	?
COc1ccc(CC(C#N)(CO)c2nc3ccccc3[nH]2)cc1 (configuration not stated)	?	-15%	-2%	?	2%	21µM*
